Screening data from PubChem.
The list is not random: actives were taken first. Their share in the collection is about 18%.
TGFb SMAD3 inh – inhibitors of TGF-b signaling; HepG2 CAGA-GFP TGF-b/SMAD3 reporter, GFP fluorescence, 18 h; TGF-beta stimulated, 500 pg/mL final; AID 588855; Potency, µM (highest dose often 46.1 µM), for the others: top-dose activity, negative = inhibition, most hits filed as inhibitors; 410,000 compounds, 1.2% hits; also: potency is read from the fitted curve at half-maximal effect; % is scaled to controls: 0 for no effect and ±100 for the full control effect; nearly all actives have a fitted effect of over 65% in size
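TGF-beta reporter screen: HEPG2 CAGA-GFP, 1% FBS, 500 pg/mL TGF-beta final, 18 h; per-cell GFP summed per well; curves fitted and categorized by class.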
IL1B secr inh – inflammasome signaling inhibition, IL-1 beta readout; activity change, % at 57.5 µM; THP-1 LPS/ATP IL-1B secretion, AlphaLISA, 16 h; stronger effect = lower value; 360,000 compounds, 4.7% hits; in the data active = activity change below about -50%; inconclusive = mostly about -30% to -49%; also: % is scaled to controls: 0 for no effect and ±100 for the full control effect
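Secreted IL-1B measured by AlphaLISA bead assay after 16 h compound exposure of THP-1 cells; compounds (final up to 57.5 uM) added 1 h before LPS (250 ng/mL) and ATP (1.25 mM) stimulation; lower signal means less secretion.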
HepG2 tox – kills HepG2 cells in TGF-b inhibitor counter-screen | 410,000 compounds, 0.76% hits | Potency, µM (titrated, usually from 46.1 µM), for inactives: at the top dose activity change, negative = cytotoxicity, actives largely listed as cytotoxic | AID 588856 | HepG2 CAGA-GFP viability, ATP luminescence, 18 h; also: potency is read from the fitted curve at half-maximal effect
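CellTiter-Glo luminescence gave cytotoxicity after 18 hours at 37 degrees C. The cells were HepG2 CAGA-GFP in 1% FBS DMEM, stimulated with 500 pg/mL TGF-beta after compound addition. %Activity was normalised to no-cell wells (complete cell-killing) and DMSO (no toxicity), and curves were fitted and classified.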
TDP1 cell CPT – growth inhibition of DT40 Tdp1-/-;hTDP1 cells with camptothecin (screen for TDP1 inhibitors). 420,000 compounds, 12% hits. Potency, µM (top dose mostly 46.2 µM), without a hit: at the top dose activity change, negative = growth inhibition, usual class: inhibitors. chicken DT40 Tdp1-/-;hTDP1 cells + 20 nM CPT, ATP luminescence, 48 h. AID 686979; also: potency is read from the fitted curve at half-maximal effect; % is scaled to controls: 0 for no effect and ±100 for the full control effect; nearly all actives have a fitted effect of over 55% in size
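Chicken DT40 Tdp1-/- cells complemented with human TDP1, 400 cells/well, exposed to compounds plus 20 nM camptothecin for at least 48 h at 37 C; viability read as ATP content by CellTiter-Glo luminescence.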
DT40 TDP1 no CPT – qHTS for Inhibitors of human tyrosyl-DNA phosphodiesterase 1 (TDP1): qHTS in cells in absence of CPT. DT40 Tdp1-/- hTDP1 cells, no CPT, ATP luminescence, 48 h. Potency, µM (doses to about 46.2 µM), for the others: at the top dose activity change, negative = growth inhibition, most hits filed as inhibitors. 420,000 compounds, 15% hits. AID 686978, 2013; also: potency is read from the fitted curve at half-maximal effect; % is scaled to controls: 0 for no effect and ±100 for the full control effect; nearly all actives have a fitted effect of over 55% in size
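Readout: luminescence from CellTiter-Glo after 30 min in the dark at RT. Cells: DT40 Tdp1-/- with stable hTDP1, 400/well. Exposure: compounds alone, ≥48 hr, 37 °C.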
TDP1 inh – TDP1 (human) enzyme inhibition | recombinant TDP1, AlphaScreen DNA substrate cleavage | 350,000 compounds, 0.28% hits | Potency, µM (titrated, usually from 130 µM), without a hit: at the highest dose activity change, negative = inhibition, usual class: inhibitors | AID 485290; also: potency is read from the fitted curve at half-maximal effect; % is scaled to controls: 0 for no effect and ±100 for the full control effect; nearly all actives have a fitted effect of over 40% in size
Target sequence (Q9NUW8 whole entry, looked up): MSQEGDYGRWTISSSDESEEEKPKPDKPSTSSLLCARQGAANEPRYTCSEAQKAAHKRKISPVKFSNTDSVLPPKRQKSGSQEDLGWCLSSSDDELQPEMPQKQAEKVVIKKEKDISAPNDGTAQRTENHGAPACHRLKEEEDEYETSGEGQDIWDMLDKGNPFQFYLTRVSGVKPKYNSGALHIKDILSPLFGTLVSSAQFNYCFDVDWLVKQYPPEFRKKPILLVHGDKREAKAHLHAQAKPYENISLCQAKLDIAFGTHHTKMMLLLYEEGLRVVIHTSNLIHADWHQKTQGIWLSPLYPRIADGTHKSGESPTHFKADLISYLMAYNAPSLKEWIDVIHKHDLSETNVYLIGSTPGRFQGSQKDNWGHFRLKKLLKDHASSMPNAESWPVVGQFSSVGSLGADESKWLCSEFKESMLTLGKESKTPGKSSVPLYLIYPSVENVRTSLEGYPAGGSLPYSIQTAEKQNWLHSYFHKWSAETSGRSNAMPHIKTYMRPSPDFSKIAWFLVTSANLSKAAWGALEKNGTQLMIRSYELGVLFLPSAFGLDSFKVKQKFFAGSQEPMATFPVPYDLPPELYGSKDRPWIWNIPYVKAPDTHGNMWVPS
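Compounds were preincubated with Tdp1 (1 nM final) for 15 min at room temperature before substrate (15 nM final) started a 5 min reaction; beads (10 ug/ml final) were then added for 10 min before AlphaScreen detection.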
Numbers without * were called inactive; i = inactive; ? = inconclusive; . = not tested or not shown; ! = not active in a repeat; [ ] = another dose, or the depositor's remark. Unless noted, calls follow the shape of the dose curve; as a rule, active = well fitted curve in the direction sought with a large enough effect; inconclusive = small, poorly fitted or top-dose-only effect, or another doubt; inactive = no such curve, though single readings can be large; an effect the other way counts as inactive or inconclusive.

SMILES | TGFb SMAD3 inh | IL1B secr inh | HepG2 tox | TDP1 cell CPT | DT40 TDP1 no CPT | TDP1 inh
COc1ccccc1C1CN(Cc2cccc3nccnc23)Cc2ccccc2O1 (configuration not stated) | . | . | . | -11%[9.04 µM] | -6% | .
CN(C)C1(CNC(=O)COc2cccc(Cl)c2)CCCCC1 | 8% | . | -11% | . | . | 6%
COc1ccc(C)cc1NC(=O)C(C)N(c1ccc(C)cc1)S(C)(=O)=O (configuration not stated) | -6% | 17 | 12% | -8% | ? | 5%
COc1c(C=O)c(O)cc2c1C(=O)c1ccccc1C2=O | . | . | . | ? | ? | 7%
COc1cc(NC2=Nc3cccc4cccc2c34)cc(OC)c1OC | -48% | 1 | -35% | ? | ? | -4%
Cc1cc(=O)oc2cc(OCC3CC(c4ccc(Cl)cc4)=NO3)ccc12 (configuration not stated) | -3% | 46 | -22% | 28µM* | ? | -14%
c1ccc(C[C@H]2CNCCN2CCc2cccc3ccccc23)cc1 | ? | -27 | -70% | ? | 10µM* | -2%
CC1(C)CC(=O)C=C(Nc2cc(-c3ccccc3)[nH]n2)C1 | 23% | ? | -15% | -14% | -26% | 5%
O=C1CN(C(=O)CN2CCN(S(=O)(=O)c3ccccc3)CC2)c2ccccc2N1 | 8% | 2 | 2% | -23% | -15% | .
CCN(c1ccccc1)S(=O)(=O)c1ccc(OC)c(NC(=O)CCc2nc3ccccc3c(=O)[nH]2)c1 | 6% | 7 | -9% | 18µM* | 15µM* | .
Cc1ccc(NS(=O)(=O)c2ccc(OCC(=O)NCc3ccccn3)cc2)cc1 | 0% | 11 | -26% | 3.7µM* | 4.6µM* | .
CCCOc1ccc(C2c3c(oc4ccccc4c3=O)C(=O)N2c2nnc(C(C)C)s2)cc1 (configuration not stated) | -8% | . | -4% | -3% | -2% | 2%
O=C(Nc1ccccc1)c1cc2ccc3ccccc3c2s1 | 0% | 14 | -9% | 6% | 0% | 4%
CCCSc1nnc(-c2c[nH]c3ccccc23)n1CC | -6% | -17 | -12% | 15µM* | ? | 7%
O=C(Nc1cccc(S(=O)(=O)N2CCCCC2)c1)c1cccs1 | 0% | i | -17% | -16% | ? | 2%
CC(=O)OCCC(C)CCC=C(C)C (configuration not stated) | . | . | . | 9% | -5% | -3%[56.1 µM]
CCSc1ncc(Cl)c(C(=O)Nc2ccc(S(=O)(=O)N3CCCCC3CC)cc2)n1 (configuration not stated) | -18% | . | -17% | 10µM* | 6.5µM* | 7%
CCOc1ccccc1NC(=O)C1CCCN1S(=O)(=O)c1ccc2nc(-c3ccccc3)[nH]c2c1 (configuration not stated) | 11µM* | . | -27% | 10µM* | 6.5µM* | 5%
CC(=O)Nc1cccc(C(=O)/C=C/c2ccc[nH]2)c1 | -12% | -23 | -9% | ? | ? | 0%
CS(=O)(=O)N(CC(=O)N1CCc2ccccc2C1)c1ccc(Cl)cc1F | 5% | -9 | -23% | -2% | -15% | .
O=C(Cc1cccc(C(F)(F)F)c1)NCC(=O)Nc1cc(Cl)ccc1Cl | -1% | -19 | 8% | ? | ? | 0%
COc1ccc(C(=O)CCS(=O)(=O)c2ccc(C)cc2)cc1OC | ? | -82* | 16µM* | 3.7µM* | 3.3µM* | 3%
COc1ccc(CNC(=O)c2cc(Nc3ccc(C)cc3C)nc3ccccc23)cc1 | -21% | . | -15% | 18µM* | 21µM* | 2%
CC(C)Oc1ccc(S(=O)(=O)N2CCOCC2)cc1NC(=O)C1COc2ccccc2O1 (configuration not stated) | 2% | -8 | -2% | 21µM* | 18µM* | 0%[56.1 µM]
CC(C)COC(=O)N1CCCCC1c1cc(C(=O)Nc2ccccc2)no1 (configuration not stated) | -15% | -25 | -26% | 18µM* | ? | .
SMILES | TGFb SMAD3 inh | IL1B secr inh | HepG2 tox | TDP1 cell CPT | DT40 TDP1 no CPT | TDP1 inh
O=c1c2ccccc2ncn1Cc1cccc2ccccc12 | -2% | -54* | -9% | ? | -13% | 5%
O=C(NCCc1ccccc1)c1nn(-c2ccccc2Cl)nc1CO | 0% | . | -29% | 12µM* | 13µM* | 0%
CCN1CCN(c2ncnc3sc4c(c23)CCC(C)C4)CC1 (configuration not stated) | 3% | 2 | -21% | -10% | -12% | .
Cc1ccc(CN2CCCn3nc(C(=O)NCc4cc(C)ccc4C)cc3C2=O)cc1 | ? | . | -23% | 15µM* | 16µM* | -4%
CCN(CC)S(=O)(=O)c1ccc2c(c1)nc(CN(C)C(=O)Nc1ccc(C)c(F)c1)n2C | ? | . | -18% | ? | ? | -4%
COCCNC(=O)/C(C#N)=C/c1ccc(N2CCOCC2)o1 | 70% | -10 | 6% | -3% | 5% | 5%
Cc1cccc(-c2c3c(=O)n(C)c(=O)n(C)c3cn2C(C)(C)C)c1 | -36% | 7 | -3% | -19% | -11% | 1%
Cc1ccc(-c2c[n+](CC(=O)Nc3c(C)cccc3C)c3n2CCC3)cc1 | 0% | -64* | -35% | ? | ? | 1%
COc1cccc(/C=N/NC(=O)c2c(C)nc3ccc(Cl)cn23)c1OC | 12% | 6 | 2% | 16µM* | ? | .
COc1cccc(C(C(=O)NC(C)(C)C)N(C(=O)CCC(=O)Nc2cc(C)on2)c2ccc3c(c2)OCCO3)c1OC (configuration not stated) | -1% | 12 | 4% | -16% | ? | 9%
COc1cc(/C=N/NC(=O)c2ccc(Cl)cc2)ccc1OCC(=O)N1CC(C)OC(C)C1 (configuration not stated) | 1% | -10 | 0% | -7% | ? | 5%
Cc1nc2c3cc(F)ccc3n(CCN3CCCCC3)c2s1 | -17% | ? | -12% | 6.5µM* | 7.3µM* | -5%
Cc1ccc(N(C(=O)c2snc(C(N)=O)c2N)C(C(=O)NC2CCCC2)c2ccc(C)o2)cc1 (configuration not stated) | 0% | -77* | -22% | ? | ? | .
